{"source": "ChEMBL document CHEMBL1961873", "about": "“Compounds: GSK PKIS; Assays: Nanosyn kinase panel” (2012)", "data": [{"biological_target": "Casein kinase I isoform gamma-1 (Homo sapiens) (UniProt Q9HCP0)", "sequence (Q9HCP0 whole entry, looked up, canonical isoform)": "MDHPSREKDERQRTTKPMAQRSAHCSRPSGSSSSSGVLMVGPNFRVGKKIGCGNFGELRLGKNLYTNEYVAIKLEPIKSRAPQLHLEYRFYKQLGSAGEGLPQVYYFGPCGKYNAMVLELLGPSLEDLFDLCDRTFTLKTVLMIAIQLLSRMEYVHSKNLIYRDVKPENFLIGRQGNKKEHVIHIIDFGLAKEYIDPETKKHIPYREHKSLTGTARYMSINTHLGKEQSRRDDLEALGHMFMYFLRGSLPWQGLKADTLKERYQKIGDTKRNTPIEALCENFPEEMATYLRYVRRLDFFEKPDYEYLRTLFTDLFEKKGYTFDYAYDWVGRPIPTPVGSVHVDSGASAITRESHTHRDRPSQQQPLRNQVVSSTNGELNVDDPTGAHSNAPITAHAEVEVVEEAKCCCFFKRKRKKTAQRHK", "details": "at 0.1 µM", "units": {"inhibition": "%"}, "values": [{"smiles": "CCCN(CCS(C)(=O)=O)Cc1ccc(-c2ccc3ncnc(Nc4ccc(OCc5cccc(F)c5)c(Cl)c4)c3c2)o1", "inhibition": 1.24}, {"smiles": "CCn1c(-c2nonc2N)nc2c(C#CC(C)(C)O)ncc(OC3CCNCC3)c21", "inhibition": 2.94}, {"smiles": "CCn1c(-c2nonc2N)nc2c(C#CC(C)(C)O)nc(OC[C@H](N)c3ccccc3)cc21", "inhibition": 1.99}, {"smiles": "CC(=O)Nc1cccc(C#Cc2cncnc2Nc2ccc(OCc3cccc(F)c3)c(Cl)c2)c1", "inhibition": 2.22}, {"smiles": "Cc1ccc(O)cc1Nc1ccnc2cc(-c3ccccn3)ccc12", "inhibition": 4.65}, {"smiles": "CCn1c(-c2nonc2N)nc2cnc(Oc3cccc(NC(=O)c4ccc(N(C)C)cc4)c3)cc21", "inhibition": 1.44}, {"smiles": "NC(=O)c1sc(-n2cnc3ccc(C(F)(F)F)cc32)cc1OCc1ccccc1Br", "inhibition": 3.36}, {"smiles": "CCc1nn2ncccc2c1-c1ccnc(NC2CC2)n1", "inhibition": 1.08}, {"smiles": "N#Cc1c(NC(=O)CN2CCOCC2)sc2c1CCCC2", "inhibition": 3.78}, {"smiles": "CN(C)CCOc1ccc(-c2nc(-c3ccncc3)c(-c3ccc4c(c3)CC/C4=N\\O)[nH]2)cc1", "inhibition": 2.51}, {"smiles": "CCOc1ccc2c(-c3ccnc(Nc4cccc(C(F)(F)F)c4)n3)cnn2n1", "inhibition": 2.16}, {"smiles": "COc1cccc(-c2c[nH]c3c(N/N=C/c4ccncc4)ncnc23)c1", "inhibition": 1.21}, {"smiles": "c1cc(-c2cnn3nc(N4CCOCC4)ccc23)nc(NC2CC2)n1", "inhibition": 3.42}, {"smiles": "CNC(=O)c1cncc(/C=C/c2ccccc2Cl)c1", "inhibition": 0.2}, {"smiles": "c1ccc(-c2nc3n(c2-c2ccc4c(c2)OCO4)CCC3)nc1", "inhibition": 1.06}, {"smiles": "Fc1cccc(COc2ccc(Nc3ncnc4sc(-c5ccco5)cc34)cc2Cl)c1", "inhibition": 4.55}, {"smiles": "CC(C)(CO)CNC(=O)c1ccc2c(c1)/C(=N/Nc1ccc(S(N)(=O)=O)cc1)C(=O)N2", "inhibition": 0.88}, {"smiles": "COc1ccc(-c2cc(-c3c[nH]nc3-c3ccccn3)ccn2)cc1", "inhibition": 4.71}, {"smiles": "CC(=O)NCc1cccc(C#Cc2cncnc2Nc2ccc(OCc3cccc(F)c3)c(Cl)c2)c1", "inhibition": 0.6}, {"smiles": "COc1ccc(CNC(=O)c2ccc(-c3cc(-c4nnc(C)o4)ccc3C)cc2)cc1", "inhibition": 1.07}, {"smiles": "O=S(=O)(CCNCc1ccc(-c2ccc3ncnc(Nc4ccc(OCc5cccc(F)c5)c(Cl)c4)c3c2)o1)c1ccccc1", "inhibition": 4.93}, {"smiles": "Nc1nc(-c2cccc(Cl)c2)c(-c2ccc3ncccc3n2)s1", "inhibition": 5.14}, {"smiles": "CS(=O)(=O)CCNCc1ccc(-c2ccc3ncnc(Nc4ccc(OCc5ccccc5)c(C(F)(F)F)c4)c3c2)o1", "inhibition": 3.86}, {"smiles": "CCN(CC)S(=O)(=O)c1ccc(OC)c(Nc2ncc(-c3ccccc3)o2)c1", "inhibition": 0.91}, {"smiles": "CS(=O)(=O)CCNCc1coc(-c2ccc3ncnc(Nc4ccc(OCc5ccccc5)cc4)c3c2)c1", "inhibition": 1.97}, {"smiles": "CCN1CCC(CC(=O)Nc2n[nH]c3nnc(-c4cccc(F)c4F)cc23)CC1", "inhibition": 0.85}, {"smiles": "CN1CCC(n2cnc(-c3ccc(F)cc3)c2-c2ccnc(Nc3ccccc3)n2)CC1", "inhibition": 7.05}, {"smiles": "CCNC(=O)O[C@H]1CN[C@H](C#Cc2cc3ncnc(Nc4ccc(OCc5cccc(F)c5)c(Cl)c4)c3s2)C1", "inhibition": 2.15}, {"smiles": "Clc1ccc(-c2nn3ncccc3c2-c2ccnc(Nc3ccccc3)n2)cc1", "inhibition": 3.83}, {"smiles": "Cc1cccc2c1NC(=O)/C2=N\\Nc1ccc(S(N)(=O)=O)cc1", "inhibition": 2.88}, {"smiles": "COc1cc(/C=N/Nc2ncnc3[nH]ncc23)ccc1O", "inhibition": 3.68}, {"smiles": "COc1cccc(-n2ncc3c(N/N=C/c4ccc(F)cc4)ncnc32)c1", "inhibition": 3.78}, {"smiles": "COc1cc(N2CCN(C(C)C)CC2)ccc1Nc1nc(Nc2ccc(F)cc2C(N)=O)c2cc[nH]c2n1", "inhibition": 9.86}]}, {"biological_target": "Casein kinase I isoform gamma-1 (Homo sapiens) (UniProt Q9HCP0)", "details": "at 1 µM", "units": {"inhibition": "%"}, "values": [{"smiles": "CCCN(CCS(C)(=O)=O)Cc1ccc(-c2ccc3ncnc(Nc4ccc(OCc5cccc(F)c5)c(Cl)c4)c3c2)o1", "inhibition": 1.53}, {"smiles": "CCn1c(-c2nonc2N)nc2c(C#CC(C)(C)O)ncc(OC3CCNCC3)c21", "inhibition": 4.65}, {"smiles": "CCn1c(-c2nonc2N)nc2c(C#CC(C)(C)O)nc(OC[C@H](N)c3ccccc3)cc21", "inhibition": 5.61}, {"smiles": "CC(=O)Nc1cccc(C#Cc2cncnc2Nc2ccc(OCc3cccc(F)c3)c(Cl)c2)c1", "inhibition": 2}, {"smiles": "Cc1ccc(O)cc1Nc1ccnc2cc(-c3ccccn3)ccc12", "inhibition": 11}, {"smiles": "CCn1c(-c2nonc2N)nc2cnc(Oc3cccc(NC(=O)c4ccc(N(C)C)cc4)c3)cc21", "inhibition": 1.65}, {"smiles": "NC(=O)c1sc(-n2cnc3ccc(C(F)(F)F)cc32)cc1OCc1ccccc1Br", "inhibition": 3.78}, {"smiles": "CCc1nn2ncccc2c1-c1ccnc(NC2CC2)n1", "inhibition": 2.03}, {"smiles": "N#Cc1c(NC(=O)CN2CCOCC2)sc2c1CCCC2", "inhibition": 5.69}, {"smiles": "CN(C)CCOc1ccc(-c2nc(-c3ccncc3)c(-c3ccc4c(c3)CC/C4=N\\O)[nH]2)cc1", "inhibition": 4.6}, {"smiles": "CCOc1ccc2c(-c3ccnc(Nc4cccc(C(F)(F)F)c4)n3)cnn2n1", "inhibition": 3.1}, {"smiles": "COc1cccc(-c2c[nH]c3c(N/N=C/c4ccncc4)ncnc23)c1", "inhibition": 4.05}, {"smiles": "c1cc(-c2cnn3nc(N4CCOCC4)ccc23)nc(NC2CC2)n1", "inhibition": 8.05}, {"smiles": "CNC(=O)c1cncc(/C=C/c2ccccc2Cl)c1", "inhibition": -0.31}, {"smiles": "c1ccc(-c2nc3n(c2-c2ccc4c(c2)OCO4)CCC3)nc1", "inhibition": 2.79}, {"smiles": "Fc1cccc(COc2ccc(Nc3ncnc4sc(-c5ccco5)cc34)cc2Cl)c1", "inhibition": 4.42}, {"smiles": "CC(C)(CO)CNC(=O)c1ccc2c(c1)/C(=N/Nc1ccc(S(N)(=O)=O)cc1)C(=O)N2", "inhibition": 4.11}, {"smiles": "COc1ccc(-c2cc(-c3c[nH]nc3-c3ccccn3)ccn2)cc1", "inhibition": 5.78}, {"smiles": "CC(=O)NCc1cccc(C#Cc2cncnc2Nc2ccc(OCc3cccc(F)c3)c(Cl)c2)c1", "inhibition": 0.01}, {"smiles": "COc1ccc(CNC(=O)c2ccc(-c3cc(-c4nnc(C)o4)ccc3C)cc2)cc1", "inhibition": -0.25}, {"smiles": "O=S(=O)(CCNCc1ccc(-c2ccc3ncnc(Nc4ccc(OCc5cccc(F)c5)c(Cl)c4)c3c2)o1)c1ccccc1", "inhibition": 6.77}, {"smiles": "Nc1nc(-c2cccc(Cl)c2)c(-c2ccc3ncccc3n2)s1", "inhibition": 16.6}, {"smiles": "CS(=O)(=O)CCNCc1ccc(-c2ccc3ncnc(Nc4ccc(OCc5ccccc5)c(C(F)(F)F)c4)c3c2)o1", "inhibition": 8.13}, {"smiles": "CCN(CC)S(=O)(=O)c1ccc(OC)c(Nc2ncc(-c3ccccc3)o2)c1", "inhibition": 0.27}, {"smiles": "CS(=O)(=O)CCNCc1coc(-c2ccc3ncnc(Nc4ccc(OCc5ccccc5)cc4)c3c2)c1", "inhibition": 2.4}, {"smiles": "CCN1CCC(CC(=O)Nc2n[nH]c3nnc(-c4cccc(F)c4F)cc23)CC1", "inhibition": 2.08}, {"smiles": "CN1CCC(n2cnc(-c3ccc(F)cc3)c2-c2ccnc(Nc3ccccc3)n2)CC1", "inhibition": 42}, {"smiles": "CCNC(=O)O[C@H]1CN[C@H](C#Cc2cc3ncnc(Nc4ccc(OCc5cccc(F)c5)c(Cl)c4)c3s2)C1", "inhibition": 2.01}, {"smiles": "Clc1ccc(-c2nn3ncccc3c2-c2ccnc(Nc3ccccc3)n2)cc1", "inhibition": 1.87}, {"smiles": "Cc1cccc2c1NC(=O)/C2=N\\Nc1ccc(S(N)(=O)=O)cc1", "inhibition": 3.11}, {"smiles": "COc1cc(/C=N/Nc2ncnc3[nH]ncc23)ccc1O", "inhibition": 19}, {"smiles": "COc1cccc(-n2ncc3c(N/N=C/c4ccc(F)cc4)ncnc32)c1", "inhibition": 4.75}, {"smiles": "COc1cc(N2CCN(C(C)C)CC2)ccc1Nc1nc(Nc2ccc(F)cc2C(N)=O)c2cc[nH]c2n1", "inhibition": 42.2}]}]}
